# Source: PubChem BioAssay (Broad Institute)
# Pf Dd2 inh: P. falciparum Dd2 growth inhibition | SYBR Green, 72 h; stronger effect = lower value | activity change, % at 10 µM | actives 2.3% (n = 94,000) | AID 1159554; in the data active = activity change below about -80%; inconclusive = no clear call, values can overlap the other calls
# C diff growth: blocks growth of Clostridium difficile | Clostridium difficile clinical isolate growth, OD600, 24 h; stronger effect = lower value | growth activity, negative = inhibition, % at 16 µg/mL (by protocol) | actives 0.25% (n = 86,000) | AID 1259249;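 active = mean growth activity at or below -80% and every replicate also at or below -80%; inconclusive = mean at or below -80% but some replicate above -80%; inactive = mean growth activity above -80%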;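 also: 0% = DMSO wells and -100% = levofloxacin 16 µg/mL wells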
# T cruzi growth-1: T. cruzi proliferation inhibition; T. cruzi beta-gal in NIH3T3, GalScreen luminescence, 90 h; inhibition, % at 8.34 µM; actives 5.9% (n = 77,000); AID 624255;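 active = mean inhibition above about 93%, with at least 55% of replicates each passing it, limit read from the data, passing the limit was not always enough; inconclusive = only one of those two conditions holds; inactive = neither condition holds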
# T cruzi growth-2: inhibitors of T. cruzi proliferation. shares compounds with T cruzi growth-1. inhibition, % at 8.35 µM. actives 72% (n = 5,600). T. cruzi beta-gal in NIH3T3, GalScreen luminescence, 90 h. AID 651739;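 active = mean replicate inhibition above about 95% and at least 55% of replicates individually reaching it, limit read from the data; inconclusive = only one of the two criteria is met; inactive = neither criterion is met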
# T cruzi growth-3: inhibitors of T. cruzi proliferation | shares compounds with T cruzi growth-1 | T. cruzi beta-gal in NIH3T3, GalScreen luminescence, 90 h | actives 21% (n = 5,600) | inhibition, % at 2.09 µM | AID 651740;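 active = mean inhibition above about 95%, with at least 55% of replicates also reaching it, limit read from the data; inconclusive = meets just one of the two conditions; inactive = meets neither condition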;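 also: plate controls were neutral control median for no effect and positive control median for full effect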
# NIH3T3 tox: cytotoxicity in mouse NIH/3T3 fibroblasts; shares compounds with T cruzi growth-1; NIH/3T3 viability, CellTiter-Glo ATP luminescence, 90 h; cytotoxicity (signal decrease), % at 8.35 µM; actives 14% (n = 5,600); AID 651742;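 active = mean signal decrease across replicates above about 35% based on untreated-well scatter, with enough replicates individually passing, limit read from the data; inconclusive = no rule stated though some were filed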;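 also: 0% = median of neutral control wells and 100% = median of positive control wells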
# NIH3T3 tox 2: cytotoxicity in mouse NIH/3T3 fibroblasts; shares compounds with T cruzi growth-1; NIH/3T3 viability, CellTiter-Glo ATP luminescence, 90 h; inhibition, % at 24.9 µM; actives 56% (n = 5,600);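 active = mean loss of cell viability signal at or above a set limit, and enough replicates individually reaching it; inconclusive = meets only the mean limit or only the replicate share; inactive = meets neither condition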;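 also: 0% = median of neutral control wells and 100% = median of positive control wells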
# An asterisk follows results filed as active; u = inconclusive; x = no result shown; ! = not confirmed by another sample. Most compounds without a hit are left out; they make up all but 6.7% or so of the library.
SMILES,Pf Dd2 inh,C diff growth,T cruzi growth-1,T cruzi growth-2,T cruzi growth-3,NIH3T3 tox,NIH3T3 tox 2
CC(=O)N(C)C[C@H]1Oc2cc(-c3ccc(F)cc3)ccc2S(=O)(=O)N([C@@H](C)CO)C[C@@H]1C,-7,-1,8,x,x,x,x
CO[C@@H]1CN(C)C(=O)c2ccc(NC(C)=O)cc2OC[C@H](C)N(Cc2ccc(F)cc2)C[C@@H]1C,24,x,5,x,x,x,x
O=C(C[C@@H]1C=C[C@H](NC(=O)Nc2cc(F)ccc2F)[C@@H](CO)O1)Nc1ccc(-c2ccccc2)cc1,x,0,x,x,x,x,x
C[C@@H]1CN([C@@H](C)CO)C(=O)c2cccc(NS(=O)(=O)c3ccccc3)c2O[C@H]1CN(C)C(=O)Nc1ccccc1,-8,12,41,x,x,x,x
O=C(C1CCCC1)N1CC[C@H]2[C@H](CO)Nc3ccc(-c4cccc(F)c4)cc3[C@H]21,-49,28,x,x,x,x,x
COC(=O)N(C)C[C@@H]1OCc2ccccc2-c2c(n(C)c3ccccc23)C(=O)N([C@@H](C)CO)C[C@H]1C,-2,x,-7,x,x,x,x
COc1ccc2c3c([nH]c2c1)[C@@H](CO)N(Cc1ccccc1)CC31CCN(C(C)=O)CC1,20,x,x,x,x,x,x
C[C@@H]1CN([C@@H](C)CO)C(=O)c2cc(/C=C/c3ccccc3)cnc2O[C@H]1CN(C)C(=O)CN1CCOCC1,17,0,x,x,x,x,x
CCC(=O)N1CC[C@H]2[C@@H]1c1cc(-c3ccc(OC)cc3)ccc1N(C)[C@H]2CO,14,14,105*,108*,91,-15,-17
C[C@H](CO)N1C[C@H](C)[C@@H](CN(C)Cc2ccc3c(c2)OCO3)OCCCC[C@H](C)Oc2ccc(NC(=O)c3ccncc3)cc2C1=O,1,-3,103*,2,1,-25,-17
CCCNC(=O)N1[C@@H](C#N)[C@@H](c2ccc(-c3cccc(OC)c3)cc2)[C@@H]1CO,-35,7,98*,99*,39,16,51*
COc1ccc(CN(C)C[C@H]2Oc3ccc(NC(=O)Nc4cccc5ccccc45)cc3C(=O)N([C@@H](C)CO)C[C@H]2C)cc1,3,30,62,x,x,x,x
COc1ccc(CN(C)C[C@H]2Oc3ccc(NS(=O)(=O)c4ccc(C)cc4)cc3CC(=O)N([C@@H](C)CO)C[C@@H]2C)cc1,-22,-12,104*,110*,8,4,4
Cc1ccc(S(=O)(=O)Nc2ccc3c(c2)CC(=O)N([C@H](C)CO)C[C@@H](C)[C@H](CN(C)C(=O)Nc2cccc4ccccc24)O3)cc1,-12,6,18,x,x,x,x
COCC#Cc1ccc([C@@H]2[C@@H](CO)N3CCCCN(S(=O)(=O)c4ccccc4C)C[C@@H]23)cc1,5,7,30,x,x,x,x
O=C(NC1CCC1)[C@H]1[C@H](CO)[C@H]2Cn3c(ccc(-c4ccccc4)c3=O)[C@@H]1N2,11,-1,17,x,x,x,x
C[C@H](O)C#Cc1ccc2c(c1)O[C@H](CN(C)C(=O)c1ccccc1)[C@@H](C)CN([C@H](C)CO)S2(=O)=O,-27,0,-19,x,x,x,x
COc1ccc(S(=O)(=O)Nc2ccc3c(c2)C(=O)N([C@H](C)CO)C[C@H](C)[C@H](CN(C)S(=O)(=O)c2ccc(Cl)cc2)OCCCC[C@@H](C)O3)cc1,-38,14,94,x,x,x,x
O=C(C[C@@H]1CC[C@@H]2[C@H](COC[C@@H](O)CN2C(=O)Nc2ccc(C(F)(F)F)cc2)O1)NC1Cc2ccccc2C1,-26,-100*!,112*,96*,94,21,105*
C/C=C/c1ccc([C@H]2[C@@H](CO)N3CCCCN(C(=O)Nc4ccccc4F)C[C@H]23)cc1,-27,0,97*,100*,52,9,70*
C[C@H]1CN([C@@H](C)CO)C(=O)c2c(c3ccccc3n2C)-c2ccccc2CO[C@H]1CN(C)C(=O)Nc1ccccc1,-37,x,47,x,x,x,x
CCCNC(=O)[C@H]1[C@H](CO)[C@H]2Cn3c(ccc(C4=CCCCC4)c3=O)[C@H]2N1Cc1ccccc1F,-26,9,103*,106*,5,1,u
C[C@@H]1CN([C@@H](C)CO)C(=O)c2cc(NC(=O)Nc3ccccc3)ccc2O[C@@H](C)CCCCO[C@@H]1CN(C)Cc1ccc2c(c1)OCO2,u,5,97*,101*,37,42*,34*
C[C@@H]1CCCCO[C@H](CN(C)C(=O)Nc2cccc3ccccc23)[C@@H](C)CN([C@H](C)CO)C(=O)c2cc(NC(=O)Nc3ccc(F)cc3)ccc2O1,-34,-3,69,x,x,x,x
COCC#Cc1ccc([C@H]2[C@@H](CO)N3CCCCN(Cc4cccnc4)C[C@H]23)cc1,-11,-1,100*,96*,59,5,14
SMILES,Pf Dd2 inh,C diff growth,T cruzi growth-1,T cruzi growth-2,T cruzi growth-3,NIH3T3 tox,NIH3T3 tox 2
CCCC#Cc1ccc2c(c1)O[C@H](CN(C)Cc1ccc3c(c1)OCO3)[C@@H](C)CN([C@@H](C)CO)S2(=O)=O,x,30,91,x,x,x,x
O=C(C1CCCC1)N1CC2(C1)[C@H](c1ccccc1)[C@@H](CO)N2C(=O)NC1CCCC1,-16,-9,x,x,x,x,x
C[C@@H]1CCCCO[C@H](CN(C)Cc2ccc(C(F)(F)F)cc2)[C@H](C)CN([C@H](C)CO)C(=O)c2cc(NC(=O)Nc3ccc(C(F)(F)F)cc3)ccc2O1,-70,11,80,x,x,x,x
COc1cccc(C#Cc2cnc3c(c2)C(=O)N([C@H](C)CO)C[C@@H](C)[C@H](CN(C)C(=O)C2CCCCC2)O3)c1,-68,22,98,x,x,x,x
CC(C)CC#Cc1ccc2c(c1)O[C@@H](CN(C)C(=O)Cc1ccccc1)[C@H](C)CN([C@H](C)CO)S2(=O)=O,-68,8,129*,105*,99*,-12,107*
CO[C@@H]1CN(C)C(=O)c2ccc(NC(=O)Nc3cc(F)ccc3F)cc2OC[C@H](C)NC[C@H]1C,-17,x,-1,x,x,x,x
CCCN1[C@@H]2Cn3c(ccc(-c4cccc(OC)c4)c3=O)[C@H]1[C@@H](C(=O)NCC)[C@@H]2CO,x,1,-4,x,x,x,x
CC(C)CC#Cc1ccc2c(c1)O[C@@H](CN(C)Cc1ccccc1)[C@H](C)CN([C@@H](C)CO)S2(=O)=O,-56,12,125*,106*,u,49*,104*
C[C@@H]1CCCCO[C@H](CN(C)C(=O)CCCN(C)C)[C@H](C)CN([C@@H](C)CO)C(=O)c2cc(NC(=O)c3ccncc3)ccc2O1,16,-2,-61,x,x,x,x
